Data: PubChem BioAssay (NCATS)
Inconclusive results are not listed. Activity calls are given as the source filed them. Calls follow the shape of the dose curve; as a rule, active = well fitted inhibition curve with a large enough effect; inconclusive = small, poorly fitted or top-dose-only effect; inactive = flat fitted curve, though single readings scatter.

The molecules below were run against Phospholipid hydroperoxide glutathione peroxidase GPX4 (Homo sapiens) (UniProt P36969) (assay: Primary qHTS Assay for Inhibitors of Recombinant Selenoprotein Glutathione Peroxidase 4 (GPX4) (AID 1845192; also: nearly all actives have a fitted effect of over 65% in size)). Conditions: recombinant GPX4, GR-coupled NADPH fluorescence, 15 min; series mostly up to 50 µM; activity change, negative = inhibition: at the top concentration.
Method in brief: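 qHTS, GR-coupled: GPX4 200 nM + cpd 30 min RT → GSH 1 mM, NADPH 0.5 mM, GR 100 nM → CHP 0.5 mM start; fluor 340/450 at t0 and t15 min; no-enzyme wells as control.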
% is scaled to controls: 0 for no effect and ±100 for the full control effect.

Sequence of Phospholipid hydroperoxide glutathione peroxidase GPX4 (Homo sapiens) (P36969 whole entry, looked up): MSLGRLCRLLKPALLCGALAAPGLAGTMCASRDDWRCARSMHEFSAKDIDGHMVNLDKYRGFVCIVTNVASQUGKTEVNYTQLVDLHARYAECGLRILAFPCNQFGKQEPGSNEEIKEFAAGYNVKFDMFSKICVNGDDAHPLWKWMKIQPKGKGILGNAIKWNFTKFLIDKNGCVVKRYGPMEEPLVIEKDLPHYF

SMILES	outcome	activity change, negative = inhibition
O=C(O)CCCc1ccccc1	inactive	
O=C(/C=C/c1ccccc1)OCc1ccccc1		-10.7% (inactive)
CC(C(=O)O)c1ccc2c(c1)Cc1cccnc1O2 (configuration not stated)		-10.5% (inactive)
C[C@]1(Cn2ccnn2)[C@H](C(=O)O)N2C(=O)C[C@H]2S1(=O)=O		-1.49% (inactive)
CC(=O)OCC(COC(C)=O)OC(C)=O	inactive	
CC(C)CCCC(C)CCCC(C)CCCCC(C)CCCC(C)CCCC(C)C (configuration not stated)		-25% (inactive)
CC(C)C[C@@H](N)C(=O)O		-11.8% [at 27.8 µM] (inactive)
Cc1cccc(C)c1NC(=O)CC12CCCN1CCC2	inactive	
Cc1cc(C)c(NC(=O)CN(CC(=O)O)CC(=O)O)c(C)c1Br	inactive	
OC[C@@H](O)[C@@H](O)[C@H](O)[C@H](O)CO		-0.371% (inactive)
CC(=O)Nc1ccccc1	inactive	
O=C(OOC(=O)c1ccccc1)c1ccccc1		-1.26% (inactive)
CC(=O)NCc1c(I)c(NC(C)=O)c(I)c(C(=O)O)c1I	inactive	
CC1(C)[C@@H](OC(=O)CCC(=O)O)CC[C@]2(C)[C@H]3C(=O)C=C4[C@@H]5C[C@@](C)(C(=O)O)CC[C@]5(C)CC[C@@]4(C)[C@]3(C)CC[C@@H]12	inactive	
CC(C)(C)C(=O)OCOC(=O)[C@@H]1N2C(=O)[C@@H](NC(=O)[C@H](N)c3ccccc3)[C@H]2SC1(C)C		-13.1% (inactive)
C/C=C1\[C@H]2C=C(C)C[C@]1(N)c1ccc(=O)[nH]c1C2		4.88% (inactive)
O=C(O)c1ccc(OCCCOc2ccc(C(=O)O)cc2)cc1		-9.42% (inactive)
